Data on five compounds can be found in PubChem BioAssay AID504809 (National Center for Advancing Translational Sciences (NCATS), 2011).

Results filed as inconclusive are left out. Active and inactive are the calls of the source. The call rests on the fitted dose curve; in most records, active means well fitted curve in the direction sought with a large enough effect; inconclusive means small, poorly fitted or top-dose-only effect, or another doubt; inactive means no such curve, though single readings can be large or run the other way.

This test in a line: Followup screen for small molecules that induce DNA re-replication in MCF 10A normal breast cells. Conditions: MCF 10A DNA re-replication, Hoechst nuclear intensity, 48 h; series mostly up to 46.1 µM; re-replication activation: at the top concentration. From the text: NIH Molecular Libraries Probe Production Network [MLPCN] NIH Chemical Genomics Center [NCGC] MLPCN Grant: Fast Track K99 CA136555 Assay Provider: Melvin DePamphilis, NICHD, NIH Assay Overview Eukaryotic cells normally restrict genome duplication to once per cell division. When this process is aberrant, DNA re-replication occurs when cells reinitiate DNA replication before the first round of replication is complete. DNA re-replication induces the DNA damage response, arrests cell proliferation, and triggers apoptosis. The cell cycle components cyclin A, Cdt-1, Cdc6 and geminin are critical regulators of this process and their misregulation results in DNA re-replication in normal and cancer cells. To identify compounds that induce re-replication in normal cells, an image-based assay was used to measure DNA content of nuclei, as detected by the fluorescent DNA binding dye, Hoechst. Cell nuclei were imaged by a fluorescence scanning plate imager and compounds that induce DNA re-replication were identified by the increase of nuclei with elevated fluorescence intensity.
Assay Protocol Summary For screening, 250 cells in 5 uL/well were dispensed into black clear 1536-well plates (Aurora) using a solenoid-based dispenser. Following transfer of 23 nL compound or DMSO vehicle by a pin tool, the plates were incubated 48 hr at 37 C and 5% CO2. After addition of 1 uL/well Hoescht stain, the plates were incubated 40 min at 37 C, 5% CO2 and total intensity of fluorescent objects (nuclei) were enumerated by an Acumen Explorer Ex3 (TTP LabTech) fluorescence scanning plate imager (405 nm excitation, 500-530 nm emission). Keywords: NIH Roadmap, MLPCN, MLI, MLSMR, qHTS, NCGC, DNA replication, cancer
In the case of `CCN(CC)C(=S)SSC(=S)N(CC)CC.[Cl-].[Cl-].[Cu+2]`, the Potency is 0.095 µM (active).

For `CC(=O)[O-].CCN(CC)C(=S)SSC(=S)N(CC)CC.[Cu+]`, the Potency was 0.19 µM (active).

Regarding `CCN(CC)C(=S)SSC(=S)N(CC)CC`, the Potency is 21.3 µM (active).

Regarding `CC(=O)[O-].CS(C)=O.[Cu+]`, the “re-replication activation” value was -7.36% (inactive).

Take `CS(C)=O.[Cl-].[Cl-].[Cu+2]`: the “re-replication activation” value is -11.4% (inactive).
